Experimental data taken from PubChem BioAssay (NCATS).
Results filed as inconclusive are left out. Active and inactive are the calls of the source. The call rests on the fitted dose curve; in most records, active means well fitted curve in the direction sought with a large enough effect; inconclusive means small, poorly fitted or top-dose-only effect, or another doubt; inactive means no such curve, though single readings can be large; an effect the other way counts as inactive or inconclusive.

How the values were obtained:
[1] = qHTS of pediatric cancer cell lines to identify multiple opportunities for drug repurposing: Primary screen for NB-EBc1 cells (AID 1347095); conditions: NB-EBc1 neuroblastoma viability, CellTiter-Glo luminescence, 48 h; series mostly up to 46 µM
Method in brief: (§1)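 Cells seeded at 500-1,000 cells/well in growth media, rested 5 hours at 37 degrees C, 5% CO2, then dosed; MIPE compounds at 11-point (from 0.78 nM) and NPC at 8-point (from 0.59 nM) final concentrations. Viability by CellTiter-Glo luminescence after 48 hours.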

[2] = qHTS of pediatric cancer cell lines to identify multiple opportunities for drug repurposing: Primary screen for Saos-2 cells (AID 1347097); conditions: Saos-2 viability, CellTiter-Glo ATP luminescence, 48 h; series mostly up to 46 µM; further: nearly all actives have a fitted effect of over 40% in size
Method in brief: as §1

[3] = qHTS of pediatric cancer cell lines to identify multiple opportunities for drug repurposing: Primary screen for LAN-5 cells (AID 1347100); conditions: LAN-5 neuroblastoma viability, CellTiter-Glo luminescence, 48 h; series mostly up to 46 µM
Method in brief: (§2)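 Viability after 48 h compound treatment at 37C, 500-1,000 cells/well, read as ATP luminescence with CellTiter-Glo. Primary screens used 11-point (MIPE, 0.78 nM-46 µM) or 8-point (NPC, 0.59 nM-46 µM) final concentrations; follow-up screens used 11-point dilutions.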

[4] = qHTS of pediatric cancer cell lines to identify multiple opportunities for drug repurposing: Primary screen for OHS-50 cells (AID 1347103); conditions: OHS-50 osteosarcoma viability, CellTiter-Glo luminescence, 48 h; series mostly up to 57.3 µM; further: nearly all actives have a fitted effect of over 40% in size
Method in brief: (§3)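 Cells (500-1,000/well) rested 5 h, then received compounds for 48 h; metabolically active cells were measured by CellTiter-Glo luminescence. Final concentrations spanned up to 46 µM (MIPE, 11-point) or 0.59 nM-46 µM (NPC, 8-point) in primary screens, 11-point in follow-ups.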

[5] = qHTS of pediatric cancer cell lines to identify multiple opportunities for drug repurposing: Primary screen for RD cells (AID 1347104); conditions: RD rhabdomyosarcoma viability, CellTiter-Glo luminescence, 48 h; series mostly up to 46 µM; further: nearly all actives have a fitted effect of over 55% in size
Method in brief: as §1

[6] = qHTS of pediatric cancer cell lines to identify multiple opportunities for drug repurposing: Primary screen for SK-N-SH cells (AID 1347098); conditions: SK-N-SH viability, CellTiter-Glo luminescence, 48 h; series mostly up to 57 µM; further: nearly all actives have a fitted effect of over 65% in size
Method in brief: as §3

[7] = qHTS of pediatric cancer cell lines to identify multiple opportunities for drug repurposing: Primary screen for NB1643 cells (AID 1347099); conditions: NB1643 neuroblastoma viability, CellTiter-Glo luminescence, 48 h; series mostly up to 46 µM; further: nearly all actives have a fitted effect of over 50% in size
Method in brief: as §1

[8] = qHTS of pediatric cancer cell lines to identify multiple opportunities for drug repurposing: Primary screen for Rh18 cells (AID 1347102); conditions: Rh18 rhabdomyosarcoma viability, CellTiter-Glo luminescence, 48 h; series mostly up to 46 µM; further: nearly all actives have a fitted effect of over 65% in size
Method in brief: as §2

[9] = qHTS of pediatric cancer cell lines to identify multiple opportunities for drug repurposing: Primary screen for BT-12 cells (AID 1347101); conditions: BT-12 viability, CellTiter-Glo luminescence, 48 h; series mostly up to 57.3 µM; further: nearly all actives have a fitted effect of over 25% in size
Method in brief: as §3

Measured: Potency
Potency means the concentration at half of the fitted maximal effect.

COc1ccc(C=Cc2cc(OC)c(OC)c(OC)c2)cc1O
active: [1] 1 nM | [2] 935 nM | [3] 1 nM | [4] 1 nM
inactive: [5]

Cc1nc2cnc3ccc(C#Cc4cccnc4)cc3c2n1-c1ccc(C(C)(C)C#N)cc1
active: [1] 833 nM | [6] 68.1 nM | [7] 3320 nM | [3] 5900 nM | [8] 1180 nM | [4] 96.8 nM | [5] 83.3 nM

C=CC(=O)Nc1cccc(Oc2nc(Nc3ccc(N4CCN(C)CC4)cc3)ncc2Cl)c1
active: [1] 2350 nM | [6] 3830 nM | [3] 2640 nM | [9] 17200 nM | [8] 3720 nM | [4] 3060 nM | [5] 20900 nM

O=C(NC1CCNCC1)c1[nH]ncc1NC(=O)c1c(Cl)cccc1Cl
active: [1] 1870 nM | [6] 1710 nM | [9] 1930 nM | [4] 968 nM | [5] 332 nM

C=CC(=O)Nc1cccc(Oc2nc(Nc3ccc(N4CCN(C)CC4)cc3OC)ncc2Cl)c1
active: [1] 2350 nM | [2] 6620 nM | [7] 1180 nM | [3] 1050 nM | [9] 34300 nM | [8] 20900 nM | [4] 4850 nM | [5] 7430 nM

Nc1nc(NCCNc2ncc(-n3ccnc3)c(-c3ccc(Cl)cc3Cl)n2)ccc1[N+](=O)[O-]
active: [1] 13200 nM | [2] 26400 nM | [7] 18700 nM | [3] 10500 nM | [9] 24300 nM | [8] 14800 nM | [4] 19300 nM | [5] 14800 nM

CNC(=O)CN1CCC(Oc2cc3c(Nc4cccc(Cl)c4F)ncnc3cc2OC)CC1
active: [1] 6.6 nM | [6] 60.7 nM | [3] 1 nM | [9] 1.4 nM | [4] 1 nM | [5] 2.6 nM

NCC(=O)Nc1ccc(-n2nc(C(F)(F)F)cc2-c2ccc3c(ccc4ccccc43)c2)cc1
active: [1] 833 nM | [2] 26400 nM | [7] 18700 nM | [3] 23500 nM | [9] 24300 nM | [8] 26400 nM | [4] 30600 nM | [5] 16600 nM

CN[C@H]1CCc2cc(OC)c(OC)c(OC)c2-c2ccc(OC)c(=O)cc21
active: [1] 1 nM | [2] 3.7 nM | [3] 2.3 nM | [9] 3.9 nM | [4] 1.5 nM

CC1(O)CC(c2nc(-c3ccc4ccc(-c5ccccc5)nc4c3)c3c(N)nccn23)C1 (stereo not drawn)
active: [1] 662 nM | [7] 2090 nM | [3] 418 nM | [9] 17200 nM | [4] 544 nM | [5] 590 nM

C#Cc1cccc(Nc2ncnc3cc(OC)c(OCCCCCCC(=O)NO)cc23)c1
active: [1] 148 nM | [6] 121 nM | [7] 74.3 nM | [3] 332 nM | [9] 2170 nM | [8] 469 nM | [4] 485 nM | [5] 187 nM

CC(C)(C)c1cnc(CSc2cnc(NC(=O)C3CCNCC3)s2)o1
active: [1] 935 nM | [2] 743 nM | [6] 1520 nM | [9] 432 nM | [4] 273 nM | [5] 264 nM

CC(=O)Nc1sc2c(c1-c1nc3ccccc3s1)CNC2
active: [1] 2350 nM | [6] 1210 nM | [7] 5260 nM | [3] 10500 nM | [4] 24300 nM

Cn1c(=O)n(-c2ccc(C(C)(C)C#N)cc2)c2c3cc(-c4cnc5ccccc5c4)ccc3ncc21
inactive: [7]
active: [1] 372 nM | [2] 235 nM | [3] 1660 nM | [8] 209 nM | [4] 109 nM | [5] 332 nM

CC(C)c1cnn2c(NCc3ccccc3)cc(N[C@@H](CO)[C@H](O)CO)nc12
active: [1] 187 nM | [2] 296 nM | [6] 304 nM | [9] 344 nM | [4] 273 nM | [5] 372 nM

CC1(C)CCC(c2ccc(Cl)cc2)=C(CN2CCN(c3ccc(C(=O)NS(=O)(=O)c4ccc(N[C@H](CCN5CCOCC5)CSc5ccccc5)c(S(=O)(=O)C(F)(F)F)c4)cc3)CC2)C1
active: [1] 18.7 nM | [6] 24100 nM | [7] 9.3 nM | [3] 9.3 nM | [9] 15300 nM | [8] 29.6 nM | [4] 5440 nM | [5] 10500 nM

O=C(C=Cc1cccnc1)NCCCCC1CCN(C(=O)c2ccccc2)CC1
active: [1] 11.8 nM | [6] 482 nM

OCCCNc1cc(-c2ccnc(Nc3cccc(Cl)c3)n2)ccn1
active: [1] 93.5 nM | [2] 148 nM | [9] 193 nM | [4] 153 nM | [5] 235 nM

CS(=O)(=O)N1CCN(Cc2cc3nc(-c4cccc5[nH]ncc45)nc(N4CCOCC4)c3s2)CC1
active: [1] 833 nM | [2] 52.6 nM | [7] 833 nM | [3] 1050 nM | [8] 1320 nM | [4] 76.9 nM | [5] 1050 nM

COc1cc2ncnc(Nc3ccc(F)c(Cl)c3)c2cc1NC(=O)C=CCN1CCCCC1
active: [1] 26400 nM | [2] 16600 nM | [7] 14800 nM | [3] 14800 nM | [9] 24300 nM | [8] 18700 nM | [4] 7690 nM | [5] 29600 nM

CCCCOc1c(C(=O)c2c(F)cc(C)cc2F)cnc2n[nH]cc12
active: [1] 2350 nM | [2] 3720 nM | [7] 2960 nM | [3] 4180 nM | [9] 6110 nM | [4] 5440 nM | [5] 18700 nM
inactive: [8]

C=C1C(=CC=C2CCCC3(C)[C@@H]([C@H](C)C=CC=CC(O)(CC)CC)CC[C@@H]23)C[C@@H](O)C[C@@H]1O (stereo partly drawn)
inactive: [8]
active: [1] 18700 nM | [7] 14800 nM | [3] 14800 nM | [4] 24300 nM | [5] 26400 nM

CCn1cc(-c2ccnc3[nH]c(-c4cccc(CN(C)C)c4)cc23)c(-c2ccc(NC(=O)N(C)C)cc2)n1
active: [1] 469 nM | [6] 3040 nM | [7] 3320 nM | [3] 26.4 nM | [8] 16600 nM | [4] 3850 nM | [5] 10500 nM
